Compounds with a hit are over-represented: about 1.8% of the library has one in this group of screens.
Ba/F3 V617F tox = reduce viability of Ba/F3 cells dependent on JAK2V617F; Ba/F3 EpoR-JAK2V617F viability, ATP luminescence; inhibition, % at 5.6 µM; hit rate 1.1% among 220,000;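 active = inhibition above the campaign mean plus 3 SD over all tested compounds, cut at about 24% in these data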;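 note: cytokine-independent growth of Ba/F3 cells driven by EpoR plus mutant JAK2; 0% = DMSO-treated cells and 100% = JAK inhibitor I control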
APP transl inh = APP translation inhibition. inhibition, % at 2 µM. SH-SY5Y APP 5'UTR-luciferase reporter, luminescence. hit rate 0.82% among 190,000. AID 1285;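 active = inhibition above a set limit, derived from the sample mean plus 3 SD, cut at about 45% in these data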
KLF5 inhibitor = suppresses KLF5 promoter-driven expression; DLD-1 KLF5 promoter-luciferase reporter, luminescence; inhibition, % at 5 µM; hit rate 0.23% among 290,000; AID 1700;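 active = inhibition above a per-plate limit of that plate's mean compound inhibition plus 3 SD, cut at about 60% in these data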;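 note: 0% = DMSO wells and 100% = LY294002 at 200 µM; higher means less KLF5 promoter-driven luciferase light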
IEC-6 tox-1 = IEC-6 cytotoxicity, counter-screen for KLF5 inhibitors | luminescence viability | inhibition, % at 5 µM | hit rate 0.78% among 290,000;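 note: 0% = plate median of test compound wells and 100% = cytotoxic reference compound wells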
BaF3 parental = counter-screen for JAK2V617F inhibitors: parental Ba/F3 viability inhibitors | inhibition, % at 5.6 µM | hit rate 1.1% among 220,000 | CellTiter-Glo ATP luminescence | AID 1486;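 active = inhibition above a per-campaign cutoff, the mean inhibition of all tested compounds plus 3 SD, cut at about 27% in these data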;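 note: 0% = DMSO wells and 100% = JAK Inhibitor I control wells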
KLF5 inh confirm = confirmation of KLF5 inhibitors | shares compounds with KLF5 inhibitor | DLD-1 KLF5 promoter firefly luciferase reporter, luminescence | inhibition, % at 4 µM | hit rate 79% among 610 | AID 1834;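 active = inhibition above a set limit taken from the earlier primary screen, cut at about 63% in these data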;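 note: 0% = DMSO wells and 100% = LY294002 at 200 µM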
IEC-6 tox-2 = counter-screen for KLF5 inhibitors: cytotoxicity in rat IEC-6 cells. shares compounds with KLF5 inhibitor. IEC-6 rat intestinal cells, viability luminescence. inhibition, % at 4 µM. hit rate 56% among 610. AID 1905; in the data active = inhibition above about 23%;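 note: cells exposed to compounds for 48 hours before viability read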
IEC-6 tox confirm = confirmation of cytotoxic compounds in rat IEC-6 intestinal epithelial cells; IEC-6 rat intestinal epithelial viability, luminescence; inhibition, % at 5 µM; hit rate 63% among 1,900; shares compounds with IEC-6 tox-1;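 note: 0% = vehicle and 100% = reference cytotoxic drug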
An asterisk follows results filed as active; nt = no result given. Cut-off read from the data, not from the text of the source, unless noted: active = inhibition above about 22%; inactive = the rest.

SMILES | Ba/F3 V617F tox | APP transl inh | KLF5 inhibitor | IEC-6 tox-1 | BaF3 parental | IEC-6 tox confirm | others
COc1ccc(-c2nc(N)ncc2Oc2ccccc2Br)c(O)c1 | -2 | -3 | -22 | 0 | 2 | nt
COc1ccc(OC)c(Nc2cc(-c3ccccc3)nc(N)n2)c1 | 83* | 94* | 65* | 89* | 76* | 57* | KLF5 inh confirm=71*;IEC-6 tox-2=58*
Cc1c(/C(O)=C2/C(=O)C(=O)N(CCN3CCOCC3)C2c2ccccn2)cnn1-c1ccccc1 (stereo not drawn) | 1 | -15 | 69* | 1 | 5 | nt | KLF5 inh confirm=36;IEC-6 tox-2=4
C=C(C)COc1ccc(-c2n[nH]c(C)c2-c2ccc(OC)c(OC)c2)c(O)c1 | 78* | nt | 63* | 75* | 76* | 49* | KLF5 inh confirm=70*;IEC-6 tox-2=28*
Cc1ccc2nc(NC(=O)c3ccc(OCC4CCCO4)cc3)sc2c1 (stereo not drawn) | -6 | -37 | 68* | -8 | 1 | nt | KLF5 inh confirm=-25;IEC-6 tox-2=10
C=CCNC(=O)c1onc(CSc2ccc(F)c(F)c2)c1C(=O)O | -1 | -33 | -25 | -4 | 0 | nt
COc1ccc(CN2C(=NC(=O)C3CC3)SC3CS(=O)(=O)CC32)cc1OC (stereo not drawn) | nt | nt | -15 | -3 | nt | nt
S=C(NN=C1C2CC3CC(C2)CC1C3)Nc1ccccc1 | -1 | -32 | -17 | -1 | 4 | nt
COc1cc(C(=O)N2CCN(c3cccc(C)c3C)CC2)cc(OC)c1OC | 70* | 95* | 72* | 82* | 71* | 58* | KLF5 inh confirm=75*;IEC-6 tox-2=59*
Cc1ccc(S(=O)(=O)Nc2ccc3nc(N)sc3c2)cc1 | 0 | 0 | 5 | 6 | 6 | nt
C=CCn1c(O)c(N=NC(=S)Nc2ccccc2C)c2cc(S(=O)(=O)N3CCOCC3)ccc21 | 0 | 34 | 3 | 9 | 8 | nt
O=C(NCc1ccccn1)c1cc(-c2ccccc2)nc2ccccc12 | -1 | 13 | -11 | 8 | 9 | nt
COC(=O)Nc1nc(-c2ccccc2)c(C(=O)c2ccc(Cl)cc2)s1 | 0 | 9 | 62* | 56* | 6 | 58* | KLF5 inh confirm=85*;IEC-6 tox-2=67*
CN(C)c1cccc(C(=O)N2CCCC(C(=O)c3cc(F)ccc3F)C2)c1 (stereo not drawn) | -1 | 12 | -9 | -1 | 1 | nt
CCOc1cccc(CN(CC)CC2CCCN(CCc3cccc(OC)c3)C2)c1O (stereo not drawn) | nt | nt | -1 | -1 | nt | nt
NC(=O)N/N=C/c1c(Sc2nnnn2-c2ccccc2)nc2ccccn2c1=O | -3 | nt | -35 | 11 | -1 | nt
CC(C)N(CCCNC(=O)Cn1c(=O)c2cccn2c2ccccc21)Cc1ccccc1 | nt | nt | -9 | -2 | nt | nt
O=C(N/N=C/c1ccc(O)cc1)Nc1cccc2nsnc12 | 2 | 12 | -26 | 81* | 26 | 91*
Cc1ccnc(NC(=O)c2ccccc2NC(=O)c2ccc(Cl)cc2Cl)c1 | nt | nt | 67* | 78* | nt | 59* | KLF5 inh confirm=69*;IEC-6 tox-2=49*
c1ccc(-c2cccc(-c3ccccn3)n2)nc1 | 94* | 86* | 53 | 81* | 85* | 83*
O=C(Nc1ccc(N2CCCC2)c(Cl)c1)c1ccco1 | 4 | -211 | -149 | -3 | 4 | nt
O=C(N/N=C/c1cc(Cl)ccc1O)c1ccncc1 | 2 | nt | 70* | 3 | 2 | nt | KLF5 inh confirm=88*;IEC-6 tox-2=-4
CCC(=O)N(C1=C(NC)C(=O)c2ccccc2C1=O)C(C)C | 100* | 22 | 76* | 3 | 102* | nt | KLF5 inh confirm=15;IEC-6 tox-2=4
CC(C)OC(=O)c1ccc2nc3ccccc3nc2c1 | nt | nt | -150 | 24* | nt | 20
CC(C)c1ccc(/C=C/C2=NNC(=O)CC2)cc1 | 38* | -165 | -119 | 55* | 30* | 37*
SMILES | Ba/F3 V617F tox | APP transl inh | KLF5 inhibitor | IEC-6 tox-1 | BaF3 parental | IEC-6 tox confirm | others
Cc1ccsc1/C=N/Nc1ccc(C(=O)O)cc1 | nt | nt | 63* | 9 | nt | nt | KLF5 inh confirm=44;IEC-6 tox-2=-5
Cc1cc(=O)oc(C)c1C(=O)NNC(=O)C1(C)CC1Br (stereo not drawn) | -3 | nt | -18 | -2 | -5 | nt
CC1CCN(Cc2c(C(=O)N/N=C/c3cc(Br)ccc3O)nnn2-c2nonc2N)CC1 | nt | nt | 70* | 57* | nt | 62* | KLF5 inh confirm=84*;IEC-6 tox-2=42*
Cc1ccc(NC(=O)COC(=O)C(NS(=O)(=O)c2ccc(Cl)cc2)C(C)O)cc1C (stereo not drawn) | -3 | -2 | -12 | -3 | 4 | nt
CCC(CC)C(=O)c1c[nH]c(C(=O)NN)c1 | 4 | 88* | 17 | 30* | 13 | 6
COc1ccc(CCNC(=O)Cc2cccc(C(F)(F)F)c2)cc1OC | nt | nt | 1 | -6 | nt | nt
COc1ccc(C(=O)c2cc([N+](=O)[O-])ccc2N2CCOCC2)cc1 | 92* | 93* | 77* | 85* | 94* | 64* | KLF5 inh confirm=83*;IEC-6 tox-2=66*
COc1cccc(CN(C)Cc2cc(=O)oc3cc(O)c(Cl)cc23)c1 | nt | nt | -14 | -6 | nt | nt
COc1ccc(CCN(C)CC(=O)Nc2cc(C)nc3ccccc23)cc1OC | -1 | nt | 16 | 0 | -5 | nt
Cc1ccccc1C(=O)/C(C#N)=N/Nc1c(C)n(C)n(-c2ccccc2)c1=O | 8 | 68* | 30 | 38* | 8 | 36*
CCc1nnc(NC(=O)c2ccc(S(=O)(=O)N(CC)Cc3ccccc3)cc2)o1 | 0 | 15 | 23 | 26* | 6 | 2
Cc1cc(OCC(=O)OCC(=O)Nc2cc(C(F)(F)F)ccc2N2CCOCC2)ccc1Cl | 1 | -4 | -25 | 0 | 3 | nt
CC1CSC(N(C(=O)c2ccc(S(C)(=O)=O)cc2)c2ccc(Cl)cc2)=N1 (stereo not drawn) | nt | nt | -10 | 8 | nt | nt
CCCC1=Nc2cc(C(=O)NCCCOCC)ccc2Sc2ccccc21 | 93* | 97* | 80* | 97* | 91* | 74* | KLF5 inh confirm=86*;IEC-6 tox-2=71*
COc1cc(C2Nc3ccccc3C(=O)N2c2ccc3c(c2)OCCO3)ccc1OCC(C)C (stereo not drawn) | 4 | -107 | 30 | 2 | 3 | nt
COc1ccccc1N1CCN(Cc2cc(Br)c(O)c3ncccc23)CC1 | 98* | 21 | 93* | 1 | 86* | nt | KLF5 inh confirm=65*;IEC-6 tox-2=-2
CC(=O)N1CCN(S(=O)(=O)c2cccc(C(=O)Nc3cc(C(F)(F)F)ccc3N3CCOCC3)c2)CC1 | nt | nt | -8 | 7 | nt | nt
CCOc1ccc2nc(NC(=O)c3ccoc3C)sc2c1 | 27* | -168 | -20 | 26* | 28* | 36*
S=C(NCCSCc1ccc(Cl)cc1Cl)Nc1ccccc1 | -3 | -4 | -28 | 3 | 7 | nt
CCOC(=O)Cn1c(=O)c2c(nc(Br)n2Cc2ccccc2)n(C)c1=O | -3 | -2 | 10 | 1 | 2 | nt
CCOc1cc(/C=N/Nc2cc(C)nc(-n3nc(C)cc3C)n2)ccc1O | -1 | nt | 4 | 54* | -1 | 16
CCCCCCCCn1ccc(=N)cc1 | 99* | nt | 68* | 43* | 90* | 43* | KLF5 inh confirm=53;IEC-6 tox-2=48*
CC(C)(CNC(=O)c1cccc(NS(=O)(=O)c2ccc(Br)cc2)c1)N1CCOCC1 | nt | nt | -17 | 3 | nt | nt
Cc1cc(C)c2nc(Cl)c(C3NC(=O)c4ccccc4N3)cc2c1 (stereo not drawn) | -1 | -11 | -25 | 0 | 5 | nt

Bioassay records as filed in PubChem BioAssay.
